Measurements reported in PubChem BioAssay (NCATS).
Results filed as inconclusive are left out. Active and inactive are the calls of the source. Calls come from the whole dose curve; as a rule, active = well fitted cell-killing curve with a large enough effect; inconclusive = small, poorly fitted or top-dose-only effect; inactive = no such curve, though single readings can be large or run the other way. Numbered stars: 1 amine (or outer) side, 2 acyl side, 3 side chain; on linkers, the order of the positions; unused ones are H or OH. Bridge positions count the residues as written; N and C are the ends. Square brackets hold non-standard residues; d marks the D form. Peptide text beside a SMILES is read from it. I, II: the chains in the order shown. Actinocin(9to1) = Cc1c2oc3c(C)ccc(C(=O)[*:1])c3nc-2c(C(=O)[*:2])c(N)c1=O; NMeV = CN[C@H](C(=O)O)C(C)C; Sar = CNCC(=O)O

Assay: qHTS of pediatric cancer cell lines to identify multiple opportunities for drug repurposing: Confirmatory screen for U-2 OS cells (AID 1347122); note: nearly all actives have a fitted effect of over 65% in size
Details: U-2 OS osteosarcoma cell viability; series mostly up to 45.9 µM; activity change, negative = cytotoxicity: at the top concentration
Source text: Drug repurposing or repositioning has been offered as a strategy for drug development in oncology programs. This approach has special potential for childhood cancers and other rare or orphan diseases, where the expected return on new drug development has been a disincentive to pharmaceuticals.
In this project we exploit the poly-pharmacology of drugs to discover new indications via phenotypic screening of a panel of 19 well-characterized cell lines derived from solid tumors seen in children and adolescents. The goal is to identify approved drugs with previously unrecognized anticancer properties that has the potential to reveal new mechanisms and biological processes involved in carcinogenesis or drug resistance. We employed a titration-based paradigm (quantitative high-throughput screening or qHTS), where all compounds were tested at multiple concentrations for their effect on cell viability. Concentration-response curves (CRCs) were derived directly from the primary screen, and both potency and efficacy values were used to identify compounds with robust bioactivity profiles. We screened the NIH Chemical Genomics Center (NCGC) Pharmaceutical Collection (NPC) and Mechanism Interrogation Plate (MIPE) small molecule collections of approved and investigational compounds against these cell lines; and measured metabolically active cells after 48 hours of compound treatment as a proxy for cell viability.
Assay Submitter: Nathalia J. Martinez, National Center for Advancing Translational Sciences, National Institutes of Health, Rockville, MD, USA; email: natalia.martinez@nih.gov
[1] Shen, M et al. Quantitative high-throughput phenotypic screening of pediatric cancer cell lines identifies multiple opportunities for drug repurposing. Oncotarget 2017 Dec 19;9(4):4758-4772. PMID 29435139.
The cells were obtained from University of North Carolina (UNC), Pediatric Preclinical Testing Program (PPT), and Coriell Institute (CI).
qHTS cell viability assay:
Cells were assayed in growth media at a density of 500-1,000 cells/well. Five microliters of cells were dispensed into 1,536-well, white, solid-bottom, TC-treated plates (Greiner Bio One) using a multidrop dispenser and incubated at 37 degrees C, 5% CO2, under a humidified atmosphere for 5 hours. Twenty-three nanoliters of compounds and controls (neutral control DMSO or positive control bortezomib at final concentration of 2.3 µM) were subsequently transferred by Kalypsys pintool. For primary screens, the MIPE collection was tested at 11-point dilutions (final concentrations range from 0.78 nM to 46 µM) and the NPC collection at 8-point dilutions (final concentrations range from 0.59 nM to 46 µM). Compounds tested in follow-up screens were assayed at 11-point dilutions. Cells were incubated for 48 hours, followed by addition of 3 µL of CellTiter-Glo (Promega). After a 15 min incubation at room temperature, samples were analyzed for luminescence intensity using a ViewLux High-throughput CCD imager equipped with clear filters.
Potency is the fitted concentration of half-maximal effect.

Structure (SMILES)	activity change, negative = cytotoxicity	Potency
NC(CO)(CO)CO	8.95% (inactive)	–
Oc1ccc(O)cc1	7.61% (inactive)	–
CC(=O)OCC(=O)[C@@]1(O)CC[C@H]2[C@@H]3CCC4=CC(=O)C=C[C@]4(C)[C@H]3[C@@H](O)C[C@@]21C	17.4% (inactive)	–
CN(C)/N=N/c1nc[nH]c1C(N)=O	-19.1% (inactive)	–
CCCC(=O)O[C@]1(C(=O)CO)CC[C@H]2[C@@H]3CCC4=CC(=O)CC[C@]4(C)[C@H]3[C@@H](O)C[C@@]21C	0.519% (inactive)	–
CC1(C)O[C@@H]2C[C@H]3[C@@H]4C[C@H](F)C5=CC(=O)CC[C@]5(C)[C@H]4[C@@H](O)C[C@]3(C)[C@]2(C(=O)CO)O1	3.15% (inactive)	–
CC(=O)OCC(=O)[C@@]12N=C(C)O[C@@H]1C[C@H]1[C@@H]3CCC4=CC(=O)C=C[C@]4(C)[C@H]3[C@@H](O)C[C@@]12C	-8.69% (inactive)	–
CCC(C(=O)OCCN(CC)CC)c1ccccc1 (configuration not stated)	-65.5% (inactive)	–
CCCCCCC[N+](CC)(CC)CCCCc1ccc(Cl)cc1	-77.8% (inactive)	–
C[C@]12C=CC(=O)C=C1[C@@H](F)C[C@@H]1[C@@H]2[C@@H](O)C[C@@]2(C)[C@H]1CC[C@]2(O)C(=O)CO	28.5% (inactive)	–
CC1(C)O[C@@H]2C[C@H]3[C@@H]4CCC5=CC(=O)CC[C@]5(C)[C@@]4(F)[C@@H](O)C[C@]3(C)[C@]2(C(=O)CCl)O1	-22.7% (inactive)	–
Cc1c2oc3c(C)ccc(C(=O)N[C@@H]4C(=O)N[C@H](C(C)C)C(=O)N5CCC[C@H]5C(=O)N(C)CC(=O)N(C)[C@@H](C(C)C)C(=O)O[C@@H]4C)c3nc-2c(C(=O)N[C@@H]2C(=O)N[C@H](C(C)C)C(=O)N3CCC[C@H]3C(=O)N(C)CC(=O)N(C)[C@@H](C(C)C)C(=O)O[C@@H]2C)c(N)c1=O (I: T[dV]P[Sar][NMeV] / II: T[dV]P[Sar][NMeV]; ester I:1-I:C, II:1-II:C; linker I:N-II:N via Actinocin(9to1))	–	369 nM (active)
C[C@@H]1C[C@H]2[C@@H]3CCC4=CC(=O)C=C[C@]4(C)[C@@]3(F)[C@@H](O)C[C@]2(C)[C@H]1C(=O)CO	5.71% (inactive)	–
C[C@]12C=CC(=O)C=C1CC[C@@H]1[C@@H]2[C@@H](O)C[C@@]2(C)[C@H]1CC[C@]2(O)C(=O)CO	16.4% (inactive)	–
CC(C)(C(=O)c1cccnc1)c1cccnc1	11.3% (inactive)	–
CC(=O)OCC(=O)[C@@]12OC(C)(C)O[C@@H]1C[C@H]1[C@@H]3C[C@H](F)C4=CC(=O)C=C[C@]4(C)[C@@]3(F)[C@@H](O)C[C@@]12C	1.24% (inactive)	–

Structure (SMILES)	activity change, negative = cytotoxicity	Potency
C[C@@H]1CN(CCCn2c3ccccc3c3ccccc32)C[C@H](C)N1	-11.5% (inactive)	–
NC(=O)CC[C@@H]1NC(=O)[C@H](Cc2ccccc2)NC(=O)[C@H](Cc2ccc(O)cc2)NC(=O)CCSSC[C@@H](C(=O)N2CCC[C@H]2C(=O)N[C@@H](CCCN=C(N)N)C(=O)NCC(N)=O)NC(=O)[C@H](CC(N)=O)NC1=O	32.1% (inactive)	–
CN(C)C(=S)SC(=S)N(C)C	1.22% (inactive)	–
C[C@H]1C[C@H]2[C@@H]3CCC4=CC(=O)C=C[C@]4(C)[C@@]3(Cl)[C@@H](O)C[C@]2(C)[C@@]1(O)C(=O)CO	-22.5% (inactive)	–
COCc1c(C(C)C)nc(C(C)C)c(/C=C/[C@@H](O)C[C@@H](O)CC(=O)O)c1-c1ccc(F)cc1	–	261 nM (active)
CCCCC(CC)CN=C(N)NC(N)=NCCCCCCN=C(N)NC(N)=NCC(CC)CCCC (configuration not stated)	–	4650 nM (active)
CC(=O)OCC(=O)[C@@]1(O)[C@H](C)C[C@H]2[C@@H]3CCC4=CC(=O)C=C[C@]4(C)[C@@]3(F)[C@@H](O)C[C@@]21C	–	20800 nM (active)
O=C(CCCN1CCC(O)(c2ccc(Br)cc2)CC1)c1ccc(F)cc1	-20.1% (inactive)	–
C[C@]12CCC(=O)C=C1CC[C@H]1[C@@H]3CC[C@](O)(C(=O)CO)[C@@]3(C)C[C@H](O)[C@@]12F	11.4% (inactive)	–
CCOc1ccc2nc3cc(N)ccc3c(N)c2c1	–	585 nM (active)
C[n+]1c2cc(N)ccc2cc2ccc(N)cc21 (tested in a mixture with another compound)	–	16500 nM (active)
COc1c(C)c2c(c(O)c1C/C=C(\C)CCC(=O)O)C(=O)OC2	–	1850 nM (active)
CC(=O)OCC(=O)[C@@]1(OC(C)=O)[C@@H](C)C[C@H]2[C@@H]3C[C@H](F)C4=CC(=O)C=C[C@]4(C)[C@@]3(F)[C@@H](O)C[C@@]21C	-18.3% (inactive)	–
CC(=O)[C@H]1CC[C@H]2[C@@H]3C[C@H](C)C4=CC(=O)CC[C@]4(C)[C@H]3[C@@H](O)C[C@]12C	–	329 nM (active)
C[C@@H]1C[C@H]2[C@@H]3C[C@H](F)C4=CC(=O)C(Cl)=C[C@]4(C)[C@@]3(F)[C@@H](O)C[C@]2(C)[C@@]1(O)C(=O)CO	-1.22% (inactive)	–
CC(=O)Oc1ccc(C(c2ccc(OC(C)=O)cc2)c2ccccn2)cc1	-6.75% (inactive)	–
